Data from PubChem BioAssay (NCI).
Compounds without any hit were thinned out: in the full panel of roughly 83,000, 20% have a hit.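 Interpretation: 100, growth as untreated; towards 0, rising growth inhibition; 0, no net growth; 0 to -100, cell death. Compounds scoring below 10 were considered active.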 The source made the active and inactive calls.

Each compound was assayed on SK-MEL-2 melanoma (assay: NCI-60 one-dose screen, 48 h (100 = growth as untreated, 0 = no growth, -100 = all killed)). Conditions: 10 µM unless noted.
Protocol: Growth inhibition of the SK-MEL-2 human tumor cell line is measured as a screen for anti-cancer activity. Cells are grown in 96 well plates and exposed to the test compound for 48 hours. Compounds are tested at a single concentration, which is 10^-5 M for most compounds. The reported endpoint is percent growth (GI% or GIPRCNT), where numbers from 0 - 100% represent growth inhibition, and numbers from -100% - 0 represent cell death. For example, a value of 40 represents 60% growth inhibition. A value of 0 means no net growth occurred over the course of the experiment. A value of -40 indicates 40% of cells at the beginning of the experiment died by the end of the experiment. A value of -100 means all cells are dead at the end of the experiment.
NCI-60 Human Tumor Cell Lines Screen was performed using the standard one-dose NCI protocol, which is described in more detail at https://dtp.cancer.gov/discovery_development/nci-60/default.htm.
Compounds with GIPRCNT values below 10 were considered active. Activity score was based on GIPRCNT using the following formula: […]
Score is 0 for GIPRCNT values of 100 or above, 50 for GIPRCNT values of 0, and 100 for GIPRCNT values of -100.

| SMILES | growth |
| --- | --- |
| O=C(NC[C@H](O)CN1CCc2ccccc2C1)c1cc(NC2COC2)ncn1 | 94.4% (inactive) |
| CSc1nc(-c2cccs2)c2c(N)[nH]nc2n1 | 104% (inactive) |
| CCCCOc1nc2ccc(C)cc2cc1/C=C/C(=O)/C=C/c1ccc2c(c1)OCO2 | 69.6% (inactive) |
| COc1cc([C@H](C)c2ccc3ccccc3c2)cc(OC)c1OC | 28.3% (inactive) |
| CCN1CCN(Cc2ccc(NC(=O)c3cccc(C#Cc4cccc5[nH]nc(N)c45)c3)cc2C(F)(F)F)CC1 | -70.1% (active) |
| O=C(NCc1ccccc1)c1ccc2c(c1)NC(=O)[C@@H]1CCCN21 | 99% (inactive) |
| O=C1CC(c2ccc(O)c(O)c2)Oc2cc(O)c([C@@H]3O[C@H](CO)[C@@H](O)[C@H](O)[C@H]3O)c(O)c21 (stereo not given in full) | 104% (inactive) |
| CC[C@H](Nc1ncnc2nc[nH]c12)c1nc2cccc(CC(=O)c3ccc(C(=O)NO)cc3)c2c(=O)n1-c1ccccc1 | 77.5% (inactive) |
| CCN(CC)CC#CCOC(=O)[C@]1(C)CCC[C@]2(C)[C@H]3C[C@H]4C(C(C)C)=C[C@]3(CC[C@H]21)[C@@H]1C(=O)CCC(=O)[C@@H]14 | 72.3% (inactive) |
| COc1cc(C2=NN(C=O)C(c3cccc(Nc4ccnc5cc(C(F)(F)F)ccc45)c3)C2)cc(OC)c1OC (stereo not given) | 70.7% (inactive) |
| CC(=O)[C@@H]1CC[C@]2(C(=O)O)CC[C@]3(C)[C@H](CC[C@@H]4[C@@]5(C)Cc6c([nH]c7ccccc67)C(C)(C)[C@@H]5CC[C@]43C)[C@@H]12 | 79.5% (inactive) |
| COc1ccc(-c2cc(-c3nnc(SCC(=O)Nc4ccc(C(C)=O)cc4)o3)c3ccccc3n2)cc1 | 40.1% (inactive) |
| COc1cc(NC(=O)c2cc(O)c(C/C=C(\C)CCC=C(C)C)c(O)c2)cc2c1O[C@]1(C)CC[C@@H](O)C(C)(C)[C@H]1C2 | -5.49% (active) |
| c1ccc2c3c([nH]c2c1)C(c1ccc(C2NCCc4c2[nH]c2ccccc42)cc1)NCC3 (stereo not given) | -13% (active) |
| CCCCCCN1C(=O)CN=C1Nc1ccc2cc3ccc(NC4=NCC(=O)N4CCCCCC)cc3nc2c1 | 79.9% (inactive) |
| O=C1NN(c2ccccc2)C(c2ccc3c(c2)OCO3)N2CCC[C@@H]12 (stereo not given in full) | 89.8% (inactive) |
| OCCNc1nc(NCCO)nc(Nc2ccc(C3=NN(c4cc(Cl)cc(Cl)c4)C(c4ccc(Cl)cc4)C3)cc2)n1 (stereo not given) | 73.7% (inactive) |
| Nc1cc(N)nc(SCC(=O)O)n1 | 99.7% (inactive) |
| COc1ccccc1-c1ccc2nc(NC(=O)Nc3cc(C(F)(F)F)cc(C(F)(F)F)c3)sc2c1 | -14.1% (active) |
| N#Cc1ccc(Oc2ccc3ccc(=O)oc3c2)cc1 | 135% (inactive) |

| SMILES | growth |
| --- | --- |
| CCCCCCCc1n(Cc2ccc3ccccc3c2)c2ccccc2[n+]1Cc1ccc2ccccc2c1 | -74.9% (active) |
| CCOC(=O)c1c(-c2ccc(O)cc2)c(C#N)c2c(C#N)c(N)nn2c1N | 44.9% (inactive) |
| CNS(=O)(=O)c1cccc(-c2ccc3c4c(n(C)c(=O)c3c2)-c2ccccc2C4=O)c1 | 113% (inactive) |
| Nc1cccc(C(=O)Nc2ccc3c(O)c(N=Nc4ccc(N=Nc5ccc(S(=O)(=O)O)cc5)cc4)c(S(=O)(=O)O)cc3c2)c1 | 108% (inactive) |
| COC1=CC=CC2(OC)C3(O)CCCc4cccc(c43)N3C(=O)COC132 (stereo not given) | 93.9% (inactive) |
| CN1C(=O)c2cc(Cl)nc3c(NC(=O)c4cccc(Cl)c4)c(Cl)c(NC(=O)c4cccc(Cl)c4)c1c23 | -39% (active) |
| COc1ccc2nc(-c3ccc(Cl)cc3)cc(-c3nnc(SC/C(=N/O)c4ccccc4)o3)c2c1 | 61.3% (inactive) |
| COc1ccc(/C=C(/C(=O)N2CCCC2)c2cc(OC)c(OC)c(OC)c2)cc1 | 64.3% (inactive) |
| CCCCc1nc(Cl)c(C2CC(c3ccc(Cl)cc3)=NN2c2cc(Cl)cc(Cl)c2)[nH]1 (stereo not given) | 96% (inactive) |
| Cc1cnc(-c2ccc(-c3ccc(NC(=O)Nc4c(F)cc(F)cc4F)cc3F)c3c2C(=O)NC3)[nH]1 | 58.1% (inactive) |
| c1ccc(Sc2ncccn2)nc1 | 107% (inactive) |
| CNc1cccc2c1C(=O)c1cccc(N)c1C2=O | 63.7% (inactive) |
| C=C(C)[C@@H]1CC[C@]2(C(=O)OCCOCCOCC[P+](c3ccccc3)(c3ccccc3)c3ccccc3)CC[C@]3(C)[C@H](CC[C@@H]4[C@@]5(C)CC[C@H](OC(C)=O)C(C)(C)[C@@H]5CC[C@]43C)[C@@H]12 | -75.6% (active) |
| O=C1C(=O)c2c(nc3ccc(C(F)(F)F)cn23)-c2ccccc21 | -67.1% (active) |
| O=C(/C(=C/c1ccc([N+](=O)[O-])cc1)SCc1ccccc1)c1ccc(Cl)cc1 | 84.5% (inactive) |
| COc1ccc(C2=NN(c3ccc(S(N)(=O)=O)cc3)C(c3ccc(Cl)cc3)C2)c(O)c1 (stereo not given) | 87.9% (inactive) |
| C/C(=C\c1cnc(C)s1)[C@@H]1C[C@@H]2O[C@@H]2CCC[C@H](C)[C@H](O)[C@@H](C)C(=O)C(C)(C)[C@@H](O)CC(=O)O1 | 27.5% (inactive) |
| COc1cc(C2=NN(c3ccccc3)C(c3cccc(Nc4ccnc5cc(C(F)(F)F)ccc45)c3)C2)cc(OC)c1OC (stereo not given) | 86.6% (inactive) |
| CN1CCN(CC#CCOC(=O)CNC(=O)[C@]23CCC(C)(C)C[C@H]2C2=CC[C@@H]4[C@@]5(C)CC[C@H](O)C(C)(C)[C@@H]5CC[C@@]4(C)[C@]2(C)CC3)CC1 | 95.4% (inactive) |
| Oc1ccccc1-c1nc2c3ccccc3c3ccccc3c2o1 | 110% (inactive) |
